± gives the standard deviation.
Assays:
Conditions in all cases: modulator concentration 10 µM
[1] = system: RAW-Dual (murine macrophage reporter line); assay: NF-kB reporter (SEAP) activity fold change vs agonist alone; higher = enhanced NF-kB activity
Outline: (§1)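 RAW-Dual murine macrophage reporter cells were seeded at 50 000 per well in 384-well plates and pre-incubated 1 hour at 37 °C with compound pin-transferred to 10 μM final. After 1 hour, a PRR agonist was added and cells incubated overnight. Supernatant NF-κB (SEAP, QUANTI-Blue, 620 nm absorbance) and IRF (Lucia luciferase, QUANTI-Luc, luminescence) signals were divided by the mean agonist-only control on the same plate to give fold change. Two replicate plates were averaged, with errors by propagation.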

[2] = system: RAW-Dual (murine macrophage reporter line); assay: IRF reporter (Lucia luciferase) activity fold change vs agonist alone; higher = enhanced IRF activity
Outline: as §1

[3] = system: RAW-Dual (murine macrophage reporter line); assay: viability score (confluency relative to resting cells, overnight) (fraction); higher = more viable, active = viable (0.7 or more)
Outline: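 Overnight exposure to 10 μM final compound was carried out on RAW-Dual macrophages in 384-well plates. IncuCyte software generated two confluency masks over all wells imaged with IncuCyte. The viability score gives confluency in relation to resting cells. A compound met the cutoff if each mask exceeded 70% of resting cells.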

[4] = agonist: CpG ODN 1826 0.5 ug/mL

Row | Structure (SMILES) | NF-kB reporter [1, 4] | NF-kB reporter ([1]; agonist: LPS 0.1 ug/mL) | NF-kB reporter ([1]; agonist: MPLA […]) | IRF reporter ([2]; agonist: 3'3'-cGAMP 10 ug/mL) | IRF reporter ([2]; agonist: LPS 0.1 ug/mL) | IRF reporter ([2]; agonist: MPLA […]) | viability score [3]
1 | COc1ccc(CNCc2cccc(C(F)(F)F)c2)cc1 | 0.749 ± 0.083 | 1.04 ± 0.087 | 1.02 ± 0.045 | 1.12 ± 0.14 | 0.966 ± 0.071 | 1.37 ± 0.21 | 0.27 (inactive)
2 | CN1CCC(=C2c3ccccc3C=Cc3ccccc32)CC1 [Prestw-103] | 0.516 ± 0.038 | 0.833 ± 0.056 | 1.01 ± 0.053 | 0.72 ± 0.067 | 0.905 ± 0.1 | 0.915 ± 0.12 | 0.293 (inactive)
3 | O=C(NC1CCN(c2ccc(C(F)(F)F)cn2)C1)c1nc2ccccc2s1 (stereo not given) | 1.09 ± 0.056 | 1.05 ± 0.088 | 0.909 ± 0.081 | 0.953 ± 0.049 | 1.27 ± 0.076 | 1.11 ± 0.28 | 0.983 (active)
4 | CCC(C)NS(=O)(=O)c1ccc([N+](=O)[O-])cc1 (stereo not given) | 1.13 ± 0.11 | 1.05 ± 0.075 | 0.977 ± 0.034 | 0.883 ± 0.05 | 1.13 ± 0.1 | 1.18 ± 0.14 | 0.998 (active)
5 | CC1CCN(C2CC(=O)N(c3ccc(S(=O)(=O)N4CCOCC4)cc3)C2=O)CC1 (stereo not given) | 0.986 ± 0.082 | 1.02 ± 0.065 | 0.843 ± 0.05 | 1.02 ± 0.025 | 1.33 ± 0.096 | 0.995 ± 0.23 | 1 (active)
6 | O=C(C=Cc1ccc(O)cc1)c1ccc(O)cc1O | 1.33 ± 0.36 | 1.09 ± 0.054 | 1.74 ± 0.12 | 0.305 ± 0.012 | 0.966 ± 0.1 | 0.81 ± 0.13 | 0.979 (active)
7 | COc1ccc(C)c2sc(NC(=O)c3ccco3)nc12 | 1.18 ± 0.089 | 0.847 ± 0.068 | 1.11 ± 0.031 | 0.863 ± 0.078 | 0.845 ± 0.061 | 0.882 ± 0.073 | 0.971 (active)
8 | O=C(CSc1nc[nH]n1)NC(c1ccccc1)c1ccccc1 | 0.77 ± 0.077 | 0.86 ± 0.053 | 1.01 ± 0.088 | 0.51 ± 0.033 | 1.33 ± 0.096 | 1.62 ± 0.17 | 1.01 (active)
9 | CCOc1ccc(CN2CCN(c3cc(C)nc4c5c(C)cc(C)nc5nn34)CC2)cc1 | 0.944 ± 0.08 | 1.04 ± 0.077 | 1.02 ± 0.022 | 1.05 ± 0.1 | 1 ± 0.14 | 0.96 ± 0.26 | 1 (active)
10 | FC(F)(F)c1ccc(CN2CCCC(c3nc4ccccc4[nH]3)C2)cc1 (stereo not given) | 0.701 ± 0.27 | 0.876 ± 0.21 | 0.555 ± 0.2 | 0.693 ± 0.32 | 0.829 ± 0.19 | 0.967 ± 0.23 | 0.903 (active)
11 | CCCOc1ccc(-c2ccc(-c3nc(Cc4ccc(OC)c(OC)c4)no3)cc2)cc1 | 0.763 ± 0.062 | 0.972 ± 0.046 | 1.04 ± 0.097 | 0.978 ± 0.048 | 1.08 ± 0.063 | 1.12 ± 0.12 | 1.01 (active)
12 | COc1ccc(C(=O)C=Cc2cc(OC)c(OC)c(OC)c2)c(O)c1 | 1.63 ± 0.13 | 0.199 ± 0.018 | 0.273 ± 0.026 | 0.148 ± 0.014 | 0.0569 ± 0.019 | 0.0398 ± 0.015 | 0.794 (active)
13 | CN(C)CCS(=O)c1ccccc1 (stereo not given) | 0.955 ± 0.08 | 0.907 ± 0.071 | 1.16 ± 0.21 | 0.983 ± 0.038 | 1.32 ± 0.23 | 1.39 ± 0.27 | 1.04 (active)
14 | CCOc1ccc(C=c2sc3nc4ccccc4n3c2=O)cc1Cl | 1.07 ± 0.064 | 1.02 ± 0.095 | 0.979 ± 0.031 | 1.01 ± 0.036 | 1.06 ± 0.051 | 0.974 ± 0.094 | 0.998 (active)
15 | O=C(NCC1(O)CCc2ccccc2C1)c1cccc(C(F)(F)F)c1 (stereo not given) | 0.848 ± 0.041 | 0.939 ± 0.1 | 0.957 ± 0.054 | 0.989 ± 0.045 | 1.09 ± 0.26 | 1.12 ± 0.43 | 0.994 (active)
16 | O=C(CCn1c(=O)oc2ccccc21)Nc1ccncc1 | 1.17 ± 0.068 | 1.04 ± 0.079 | 1.01 ± 0.033 | 0.996 ± 0.16 | 0.932 ± 0.045 | 0.949 ± 0.14 | 1 (active)
17 | NC(=O)Cn1c(COc2ccccc2Cl)nc2ccccc21 | 1.35 ± 0.32 | 1.03 ± 0.051 | 0.96 ± 0.07 | 1.01 ± 0.034 | 1.26 ± 0.16 | 1.27 ± 0.21 | 0.994 (active)
18 | COc1ccc(C(NC(=O)c2ccccc2F)c2ccc(OC)cc2)cc1 | 1.03 ± 0.17 | 1.08 ± 0.093 | 1.01 ± 0.095 | 1 ± 0.032 | 1.21 ± 0.27 | 1.24 ± 0.16 | 1 (active)
19 | O=C(O)CC(c1ccccc1)N1C(=O)c2ccccc2C1=O (stereo not given) | 0.999 ± 0.17 | 1.04 ± 0.13 | 0.963 ± 0.11 | 0.976 ± 0.044 | 1.24 ± 0.22 | 1.3 ± 0.21 | 1 (active)
20 | FC(F)(F)c1nnc2ccc(NC3CCN(c4ncnc5c4CCCC5)CC3)nn12 | 1.19 ± 0.096 | 1.52 ± 0.13 | 1.79 ± 0.13 | 1.17 ± 0.086 | 1.46 ± 0.091 | 1.4 ± 0.18 | 0.972 (active)
